The whole screen tested about 38,000 compounds, of which about 1,200 (3.2%) showed an effect of 50% or more. The median lay at about -58%. For the sample, strong results were picked, then their nearest neighbours and some compounds at random.
What follows are compounds tested on Plasmodium falciparum (assay: Calibr Malaria Delayed Death Assay SOP). Details: concentration 4.99e-06 (unit not given; other assays of the set use mol/L).
Type: functional, organism-based
Parameters: scale not given: in the data most compounds retested in dose-response had high values

**Q.** How did the “Percent Effect” value turn out when `O=C(N1CCOCC1)[C@@]12CCO[C@@H]1CCN(Cc1cccc(F)c1)C2.O=C(O)C(F)(F)F` was run?
**A.** Its value is -31.47%.

**Q.** How did the “Percent Effect” value turn out when `CC(C)(C)c1ccc(C2(C(=O)NCCCS(C)(=O)=O)CC2)cc1` was run?
**A.** The value was -66.39%.

**Q.** For `CC(NCCCc1cnn(C)c1)c1ccc(Cl)s1` (configuration not stated), which “Percent Effect” value is on record?
**A.** The value was 14.15%.

**Q.** `Cc1occc1C(=O)NCC1OCCc2cn(C)nc21.O=C(O)C(F)(F)F` (configuration not stated) was tested. Which “Percent Effect” value did it give?
**A.** Its value is -17.21%.

**Q.** With `CCN1CCC(CNC(=O)c2cc(Cl)c[nH]2)CC1` as the compound, how does the “Percent Effect” value read?
**A.** Its value is -105.8%.

**Q.** With `Cc1cn2c(n1)C(CNCC1=Cc3ccccc3OC1)CCC2` (configuration not stated) as the compound, how does the “Percent Effect” value read?
**A.** Its value is 78.44%.

**Q.** With `O=C(NC1CCc2cc(Cl)ccc21)C1CCN(C(=O)C2CC2)CC1` (configuration not stated) as the compound, how does the “Percent Effect” value read?
**A.** The value was -26.17%.

**Q.** With `O=C(O)C(F)(F)F.O=C([C@H]1C[C@H]2OCC[C@H]2N(Cc2ccoc2)C1)N1CCCCO1` as the compound, how does the “Percent Effect” value read?
**A.** Its value is -83.93%.

**Q.** With `COCC(=O)N1CCC(Oc2cccc(C)c2)CC1` as the compound, how does the “Percent Effect” value read?
**A.** Its value is -129.3%.

**Q.** `O=C(c1ccc(=O)[nH]c1)N1CCCC1c1nc2cc(F)ccc2[nH]1` (configuration not stated) was tested. Which “Percent Effect” value did it give?
**A.** The value was -157.5%.

**Q.** Which “Percent Effect” value does the source give for `CCCn1cc(CNCC(c2ccc(C)s2)N2CCOCC2)cn1` (configuration not stated) here?
**A.** The value was 54.23%.

**Q.** With `O=S1(=O)N=C(CSCc2ccccc2)Nc2ccccc21` as the compound, how does the “Percent Effect” value read?
**A.** The value was -68.12%.

**Q.** How did the “Percent Effect” value turn out when `Clc1ccc(OCCNC2(c3ccc(Br)cc3)CCOCC2)cc1` was run?
**A.** The value was 8.374%.

**Q.** Which “Percent Effect” value does the source give for `O=C(Nc1nccs1)C1CCCN1Cc1ccccn1` (configuration not stated) here?
**A.** Its value is 93.51%.

**Q.** For `Cc1cc(N2CCC(c3ncc[nH]3)CC2)cc(C)n1`, which “Percent Effect” value is on record?
**A.** The value was -30.44%.

**Q.** With `Cc1ccc(CN2CCC3(CCCN(Cc4ccc(F)c(F)c4)C3)C2)o1` (configuration not stated) as the compound, how does the “Percent Effect” value read?
**A.** The value was 25.14%.

**Q.** With `O=C(O)C(F)(F)F.O=C(O)C(F)(F)F.O=C1CO[C@@H]2CN(Cc3cccs3)C[C@H]2N1Cc1cccnc1` as the compound, how does the “Percent Effect” value read?
**A.** Its value is -34.75%.

**Q.** Which “Percent Effect” value does the source give for `Cl.Clc1cccnc1OC1CCNCC1` here?
**A.** Its value is 7.245%.

**Q.** With `CN(C)CCOCc1cncc2c1CCN(C(=O)C1CCOCC1)C2.O=C(O)C(F)(F)F.O=C(O)C(F)(F)F` as the compound, how does the “Percent Effect” value read?
**A.** Its value is -70.85%.

**Q.** With `Cc1cc(N2CCCC(c3[nH]ncc3Cc3ccccc3)C2)nc(N)n1` (configuration not stated) as the compound, how does the “Percent Effect” value read?
**A.** Its value is 72.87%.

**Q.** `CN(C)[C@H]1CCCCN(C(=O)COCc2nc3cc(F)ccc3[nH]2)C1` was tested. Which “Percent Effect” value did it give?
**A.** Its value is -11.74%.

**Q.** For `CC(C)c1nccc(C2(c3ccccc3Cl)CCNCC2)n1`, which “Percent Effect” value is on record?
**A.** Its value is 83.06%.

**Q.** With `Cc1nc(C)n(CC2CCCN2Cc2ncc(C(C)(C)C)o2)n1` (configuration not stated) as the compound, how does the “Percent Effect” value read?
**A.** The value was 60.71%.

**Q.** With `CCn1cc(-c2nn3c(C(C)C)nnc3s2)c(C)n1` as the compound, how does the “Percent Effect” value read?
**A.** Its value is -104%.

**Q.** For `CC(C)NCc1cccnc1N1CCN(c2ccccn2)CC1`, which “Percent Effect” value is on record?
**A.** The value was 3.171%.

**Q.** For `c1ccc(OCCNC2CCN(c3ncccn3)CC2)cc1`, which “Percent Effect” value is on record?
**A.** Its value is -18.18%.

**Q.** `OCCNc1nc(Nc2ccccc2)c2nccnc2n1` was tested. Which “Percent Effect” value did it give?
**A.** Its value is -38.96%.

**Q.** Which “Percent Effect” value does the source give for `Cc1ccc(OCC(C)NS(=O)(=O)Cc2ccon2)cc1` (configuration not stated) here?
**A.** The value was -50.51%.

**Q.** Which “Percent Effect” value does the source give for `CC(C)CCOc1ccc(C(C)NC(=O)CSCC(N)=O)cc1` (configuration not stated) here?
**A.** The value was -21.89%.

**Q.** `O=C(NCCc1cccs1)NC1CCN(c2ncccn2)CC1` was tested. Which “Percent Effect” value did it give?
**A.** Its value is -296.1%.

**Q.** With `O=C(NCc1ccco1)[C@H]1C[C@H]2OCC[C@H]2N(C(=O)c2ccnnc2)C1` as the compound, how does the “Percent Effect” value read?
**A.** Its value is -30.68%.

**Q.** With `O=C(NS(=O)(=O)c1ccc(Cl)cc1F)c1cccc2c1OCCO2` as the compound, how does the “Percent Effect” value read?
**A.** The value was -91.83%.

**Q.** `CC(C)NC(=O)CN1CCN(CC2CCOc3ccccc3C2)CC1` (configuration not stated) was tested. Which “Percent Effect” value did it give?
**A.** Its value is -22.48%.

**Q.** For `O=C(NCc1ccco1)[C@@H]1CC[C@@H]2[C@@H](CCN2CC2CC2)O1.O=C(O)C(F)(F)F`, which “Percent Effect” value is on record?
**A.** Its value is 7.283%.

**Q.** `O=C(CCc1ccccc1)NCC1CCN(Cc2ccccc2)CC1` was tested. Which “Percent Effect” value did it give?
**A.** Its value is 43.31%.

**Q.** For `CN(C)Cc1nnc2n1CCN(Cc1ccccn1)CC2`, which “Percent Effect” value is on record?
**A.** Its value is -1.592%.

**Q.** Which “Percent Effect” value does the source give for `Cc1cc(CN(C)C2CCCN(c3cccnn3)C2)no1` (configuration not stated) here?
**A.** Its value is -12.48%.

**Q.** For `N#CCCCS(=O)(=O)NC1(c2cccc(Cl)c2)CC1`, which “Percent Effect” value is on record?
**A.** Its value is -108.7%.

**Q.** `CC1CN(CC(=O)NC2CCCC2)CCN1c1ccc2nncn2n1` (configuration not stated) was tested. Which “Percent Effect” value did it give?
**A.** The value was -5%.

**Q.** How did the “Percent Effect” value turn out when `Cc1c(C(=O)N2CCCC2c2cnn(C)c2)cnn1-c1ccccc1` (configuration not stated) was run?
**A.** Its value is -71.93%.

**Q.** `Fc1ccc(OCCCNC2=NCCN2)cc1.I` was tested. Which “Percent Effect” value did it give?
**A.** Its value is 3.475%.

**Q.** `Cn1cccc1C(CNC(=O)COc1ccc(Cl)cc1Cl)N1CCCC1` (configuration not stated) was tested. Which “Percent Effect” value did it give?
**A.** The value was 74.07%.

**Q.** `CN(C)CCN1C[C@@H]2CN(c3ccccc3)C[C@@H]2C1=O.O=C(O)C(F)(F)F` was tested. Which “Percent Effect” value did it give?
**A.** Its value is -48.1%.

**Q.** With `CCc1cccc2cc(CNCCCN3CCOCC3)c(=O)[nH]c12` as the compound, how does the “Percent Effect” value read?
**A.** Its value is -14.92%.

**Q.** `CN(Cc1ccccc1O)CC1CCCN(CCc2ccc(Cl)cc2)C1` (configuration not stated) was tested. Which “Percent Effect” value did it give?
**A.** Its value is -82.77%.

**Q.** Which “Percent Effect” value does the source give for `CN(C(=O)c1cccnc1)C1CCCN(CCc2ccccc2)C1` (configuration not stated) here?
**A.** The value was -66.95%.

**Q.** `CNC(=O)Cc1noc(Cc2cccc(Cl)c2)n1` was tested. Which “Percent Effect” value did it give?
**A.** Its value is -69.96%.

**Q.** For `O=S1(=O)[C@@H](c2ccccc2)[C@H](CO)CN1c1ccccc1`, which “Percent Effect” value is on record?
**A.** The value was -141.9%.

**Q.** `CC(CN1CCOC1=O)NC(=O)c1cccc2cc[nH]c12` (configuration not stated) was tested. Which “Percent Effect” value did it give?
**A.** The value was -144.8%.

**Q.** With `CC(C(=O)N1CCc2sccc2C1)N1CCCN(C2CC2)CC1` (configuration not stated) as the compound, how does the “Percent Effect” value read?
**A.** The value was 19.49%.

**Q.** For `CCn1cc(CNC2CCN(c3c(F)cccc3F)C2)cn1` (configuration not stated), which “Percent Effect” value is on record?
**A.** Its value is -15.51%.

**Q.** Which “Percent Effect” value does the source give for `CCc1cc(CNC(=O)N2Cc3ccccc3N(C)CC2C)on1` (configuration not stated) here?
**A.** The value was -73.36%.

**Q.** For `Cc1c(C)n(Cc2ccncc2)c2nc3c(c(N)c12)CCCCCC3`, which “Percent Effect” value is on record?
**A.** Its value is 27.24%.

**Q.** How did the “Percent Effect” value turn out when `CC(=O)N1CCCN(Cc2ccon2)c2ccccc21` was run?
**A.** The value was -25.97%.

**Q.** For `COc1ccc(-c2cc(CNc3ncnc4c3CCNCC4)no2)cc1`, which “Percent Effect” value is on record?
**A.** Its value is 13.56%.

**Q.** Which “Percent Effect” value does the source give for `CC(C)Oc1ncnc2c1CCN(Cc1ccoc1)CC2.O=C(O)C(F)(F)F` here?
**A.** The value was 29.43%.

**Q.** With `COc1cccnc1-c1ccc(F)c2c1OC(CN)C2` (configuration not stated) as the compound, how does the “Percent Effect” value read?
**A.** The value was 57.41%.

**Q.** `Cc1cc(CN2CCOC(CNc3cccnn3)C2)no1` (configuration not stated) was tested. Which “Percent Effect” value did it give?
**A.** Its value is -113%.

**Q.** `CCSc1ccc(C(=O)NCCc2nnc(-c3ccco3)[nH]2)cn1` was tested. Which “Percent Effect” value did it give?
**A.** The value was -77.1%.

**Q.** For `COCCN1CCC2(CC1)CC(N1CCOCC1)c1cc(C)ccc12.O=C(O)C(F)(F)F.O=C(O)C(F)(F)F` (configuration not stated), which “Percent Effect” value is on record?
**A.** Its value is -78.91%.

**Q.** With `Cc1ccc(C)c(S(=O)(=O)NC(=O)c2cccc3c2OCCO3)c1` as the compound, how does the “Percent Effect” value read?
**A.** Its value is -117.7%.

**Q.** How did the “Percent Effect” value turn out when `CCN1CCO[C@@H]2CN(S(=O)(=O)c3cccs3)CC[C@@H]2C1.O=C(O)C(F)(F)F` was run?
**A.** The value was 37.95%.

**Q.** With `Cn1c2c(c(=O)n1C)CN(C(=O)c1cccc(F)c1)CCC2` as the compound, how does the “Percent Effect” value read?
**A.** The value was -64.91%.

**Q.** Which “Percent Effect” value does the source give for `COCCCNC(=O)c1ccn(-c2ccc3ccccn23)n1` here?
**A.** Its value is -7.182%.

**Q.** For `O=C(CCn1ccc2ccc(F)cc21)/N=c1\[nH]nc(C2CCCO2)s1` (configuration not stated), which “Percent Effect” value is on record?
**A.** Its value is -163.8%.

**Q.** Which “Percent Effect” value does the source give for `CCCc1nc(CN(CC)Cc2ccoc2)no1` here?
**A.** The value was -101%.

**Q.** For `CN1CCN(c2ccccc2CNC(=O)Cc2cccc(F)c2)CC1`, which “Percent Effect” value is on record?
**A.** The value was 77.21%.
